PglD DTNB: blocks C. jejuni PglD acetyltransferase activity; purified PglD enzyme, DTNB colorimetric CoA detection; inhibition, % at 12.5 µM; hit rate 0.098% among 360,000; AID 602405; in the data active = inhibition above about 16%, passing the limit was not always enough; inconclusive = no clear call, values can overlap the other calls
HIV Env fusion: blocks HIV Env-driven cell-cell fusion; HeLa-JRFL Env/CEM21 cell fusion, luciferase; inhibition, % at 12.3 µM; hit rate 1.1% among 360,000;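 active = mean replicate inhibition score of at least 50 and every replicate individually at or above 50; inconclusive = only one of the two criteria met; inactive = mean below 50 and not all replicates reaching 50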;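 also: 0% = plate neutral controls and 100% = maraviroc near 300 nM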
F508del corr: CFTR F508del correction in bronchial cells; hit rate 0.36% among 350,000; CFBE cells, YFP halide quenching; stimulated with forskolin plus potentiator P3; % fluorescence drop versus neutral controls; activity (quench increase), % at 7.58 µM;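 active = mean added fluorescence quench of at least 8% versus neutral control, with both replicates also reaching 8%; inconclusive = only one of the mean or replicate conditions met; inactive = mean below 8% and not both replicates reaching 8%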;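 also: cells transiently co-express mutant CFTR-F508del with the halide-sensitive YFP; corrector assay measuring rescue of mutant channel to the surface after 24 h compound exposure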
NSD2 HMT inh: blocks human histone methyltransferase NSD2 | hit rate 0.54% among 310,000 | NSD2 peptide methylation, AlphaScreen, 120 min | O96028 | inhibition, % at 12.5 µM; in the data active = inhibition above about 50%
ALR inh: inhibitors of human sulfhydryl oxidase ALR. AID 485317. inhibition, % (no concentration beside the values). hit rate 3.8% among 290,000. purified ALR, DTT oxidation, H2O2 HRP-luminol luminescence. P55789;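 active = mean replicate inhibition above about 79%, with every replicate also reaching it, limit read from the data; inconclusive = only one of the two criteria met; inactive = mean below limit and not every replicate reaching it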
Target sequence (P55789 whole entry, looked up): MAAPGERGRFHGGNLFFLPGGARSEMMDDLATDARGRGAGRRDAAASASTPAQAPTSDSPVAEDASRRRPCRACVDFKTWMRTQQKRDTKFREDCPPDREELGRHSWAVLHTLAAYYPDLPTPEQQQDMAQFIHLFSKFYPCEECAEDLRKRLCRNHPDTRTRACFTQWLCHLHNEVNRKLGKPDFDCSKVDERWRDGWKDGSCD
Casp6 inh: inhibitors of human caspase-6; P55212; purified caspase-6, Z-VEID-R110 cleavage fluorescence; inhibition, % at 12.5 µM; hit rate 0.53% among 350,000;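 active = mean inhibition across replicates at least about 35%, with every replicate also reaching that limit, limit read from the data; inconclusive = only one of the two criteria met; inactive = neither criterion met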;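 also: 0% = median of neutral control wells and 100% = no fluorescence left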
Active calls of the source: *; [ ] = dose if it differs, or a comment. An excerpt weighted towards active compounds, which were near 4.1% of everything screened.

Cc1ccc2c(c1)CCCN2C(=O)CCc1nc2ccccc2c(=O)[nH]1 was read as PglD DTNB 5.2, F508del corr 22.3*, NSD2 HMT inh 2.6, ALR inh 10.6 and Casp6 inh -5.0.
For CC(=O)Nc1ccc(S(=O)(=O)NNC(=O)c2cccc(Cl)c2)cc1 the results were PglD DTNB 0.8, HIV Env fusion -1.9, NSD2 HMT inh -1.2, ALR inh 99.0* and Casp6 inh 1.2.
Cc1cc(C(=O)N2CCCC(Nc3ccc(F)cc3)C2)c(C)o1 (configuration not stated) was read as PglD DTNB -1.4, HIV Env fusion 0.4, F508del corr -3.1, NSD2 HMT inh 0.6, ALR inh inconclusive and Casp6 inh 3.5.
For CC(=O)Nc1ccc(S(=O)(=O)NNC(=O)COc2ccc(C(C)(C)C)cc2)cc1 the results were PglD DTNB 0.6, NSD2 HMT inh -1.3 and ALR inh 97.3*.
`CCC(=O)N[C@H]1CC[C@H](CCNC(=O)Nc2ccc(C(F)(F)F)cc2)O[C@@H]1CO` gave PglD DTNB 6.3, HIV Env fusion 4.3[16.7 µM], F508del corr -3.9 and Casp6 inh 0.3.
Screening S=C(NC1CC1)SCc1ccco1 returned PglD DTNB -2.0, HIV Env fusion 2.7, F508del corr 0.7, NSD2 HMT inh -1.6, ALR inh 63.3 and Casp6 inh 53.2*.
`COC(=O)CSC1=C(C#N)C(c2ccc3c(c2)OCO3)C2=C(CCCC2=O)N1` (configuration not stated) gave PglD DTNB -3.5 and ALR inh 98.9*.
`Nn1c(SCC(=O)Nc2ccc(N3CCOCC3)cc2)nnc1C1CC1` gave PglD DTNB 1.6, F508del corr -0.8, NSD2 HMT inh -1.6, ALR inh 99.1* and Casp6 inh -0.2.
COc1cccc(S(=O)(=O)N[C@@H]2CC[C@H](CCN)O[C@@H]2CO)c1 was read as PglD DTNB 0.5, HIV Env fusion 9.2[16.7 µM], F508del corr -1.6 and Casp6 inh -6.5.
Screening O=C(NCc1cccs1)C1CCN(S(=O)(=O)c2cccc3cccnc23)CC1 returned PglD DTNB -4.7, HIV Env fusion -15.6, F508del corr -0.1, ALR inh 94.7* and Casp6 inh 2.4.
O=C1CSC(c2cccnc2)N1c1ccc(F)cc1 (configuration not stated) was read as PglD DTNB -4.9, HIV Env fusion -73.6, NSD2 HMT inh 0.3 and ALR inh 99.1*.
CN(C)CCCCCCNC(=O)[C@@H]1C[C@@H]2C(=O)N3CCC[C@H]3C(=O)N2[C@@H]1c1ccc(O)cc1 was read as PglD DTNB 0.7, HIV Env fusion -2.7[16.7 µM], F508del corr 2.9 and Casp6 inh -5.3.
Screening CO[C@H]1CN(C)C(=O)c2ccc(NS(=O)(=O)c3cn(C)cn3)cc2OC[C@H](C)N(CCC(F)(F)F)C[C@H]1C returned PglD DTNB 2.0, F508del corr -3.4 and Casp6 inh 3.5.
`COc1cccc(-c2nc(N3CCN(C)CC3)c3ccccc3n2)c1O` gave HIV Env fusion -61.9, F508del corr 14.2*, NSD2 HMT inh 20.4, ALR inh 39.6 and Casp6 inh -1.5.
COCC(=O)N1C[C@@H](C)[C@H](OC)CN(C)C(=O)c2ccc(NC(=O)c3cc(C)on3)cc2OC[C@@H]1C was read as PglD DTNB -0.2, F508del corr 0.1 and Casp6 inh -1.4.
COc1ccc(NC(=O)NC[C@H]2CC[C@H]3[C@H](CN3Cc3ccccc3C(=O)O)O2)cc1 was read as F508del corr 1.8 and Casp6 inh -1.9.
For COc1ccc(CN(C)C[C@@H]2OCCCC[C@@H](C)Oc3ccc(NC(=O)Nc4c(C)noc4C)cc3C(=O)N([C@@H](C)CO)C[C@H]2C)cc1 the results were PglD DTNB 6.5, HIV Env fusion -22.2[16.7 µM], F508del corr 0.4 and Casp6 inh 1.6.
`C[C@@H]1CN([C@H](C)CO)C(=O)c2cc(-c3ccccc3F)cnc2O[C@@H]1CN(C)C(=O)NC1CCCC1` gave PglD DTNB 2.7, HIV Env fusion -28.9[16.7 µM], F508del corr 1.4 and Casp6 inh -1.8.
For Cc1ccc2c(c1)c1c(n2CC(O)CNC2CCCCC2)CCCC1 (configuration not stated) the results were PglD DTNB 10.3, HIV Env fusion -32.6, F508del corr 2.0, ALR inh 98.7* and Casp6 inh 49.5*.
